This passage reports binding signal results from publication PMC8384837, “Expanding the binding specificity for RNA recognition by a PUF domain”.

Common to all, as to experiment: yeast three-hybrid, YBZ-1, SC-Leu-His + 0.5 mM 3-AT, 4 days
What all share (conditions): tags: N-Gal4 AD-HA kept; label: inside an RPR1-promoter hybrid RNA with tandem MS2 sites; ssRNA

One assay concerns the target PUM1 PUF domain R3-RSA (Homo sapiens, UniProt Q14671 828-1176, C935R;R936S;Q939A). A digest of the protocol:
(§1)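 The interaction score is the log change in variant frequency from input to selection. Scores were computed in log2 with a pseudocount of 1 for absent variants, using Illumina sequencing of PCR-amplified repeat regions. The input came from four days on SC-Leu and the selection from four days on SC-Leu-His + 0.5 mM 3-AT. The cells were strain YBZ-1 (LexA–MS2 coat fusion, HIS3 reporter) co-expressing Pumilio-1 PUF domain libraries and matching RNA elements from a centromeric plasmid.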

The next assay concerns the target PUM1 PUF domain R3-LWR (Homo sapiens, UniProt Q14671 828-1176, C935L;R936W;Q939R). The method in brief: as §1
For another assay, the target named is PUM1 PUF domain R3-LWA (Homo sapiens, UniProt Q14671 828-1176, C935L;R936W;Q939A). The method in brief: as §1
The next assay addresses PUM1 PUF domain R3-GWA (Homo sapiens, UniProt Q14671 828-1176, C935G;R936W;Q939A). The method in brief:
as §1

The target in a further assay is PUM1 PUF domain R3-RRT (Homo sapiens, UniProt Q14671 828-1176, C935R;Q939T). The method in brief: as §1
The next assay addresses PUM1 PUF domain R5-RNV (Homo sapiens, UniProt Q14671 828-1176, C1007R;R1008N;Q1011V). The method in brief:
as §1

For another assay, the target named is PUM1 PUF domain R5-DHG (Homo sapiens, UniProt Q14671 828-1176, C1007D;R1008H;Q1011G). A digest of the protocol:
as §1

For the next assay, the target named is PUM1 PUF domain R5-MHS (Homo sapiens, UniProt Q14671 828-1176, C1007M;R1008H;Q1011S). A digest of the protocol:
as §1

The target in the next assay is PUM1 PUF domain R5-FHS (Homo sapiens, UniProt Q14671 828-1176, C1007F;R1008H;Q1011S). The method in brief:
as §1

A further assay concerns the target PUM1 PUF domain R4-ARC (Homo sapiens, UniProt Q14671 828-1176, N971A;H972R;Q975C). The method in brief:
as §1

Another assay deals with PUM1 PUF domain R5-SKR (Homo sapiens, UniProt Q14671 828-1176, C1007S;R1008K;Q1011R). The method in brief: as §1
Another assay deals with PUM1 PUF domain R5-KER (Homo sapiens, UniProt Q14671 828-1176, C1007K;R1008E;Q1011R). The method in brief:
as §1

Another assay concerns the target PUM1 PUF domain R1-RLN (Homo sapiens, UniProt Q14671 828-1176, S863R;R864L;Q867N). A digest of the protocol: as §1
A further assay concerns the target PUM1 PUF domain R1-KFM (Homo sapiens, UniProt Q14671 828-1176, S863K;R864F;Q867M). The method in brief:
as §1

In the next assay the target is PUM1 PUF domain R1-KCS (Homo sapiens, UniProt Q14671 828-1176, S863K;R864C;Q867S). The method in brief: as §1
Another assay concerns the target PUM1 PUF domain R7-GNG (Homo sapiens, UniProt Q14671 828-1176, S1079G;E1083G). A digest of the protocol: as §1
A further assay has as its target PUM1 PUF domain R7-RRW (Homo sapiens, UniProt Q14671 828-1176, S1079R;N1080R;E1083W). The method in brief: as §1
A further assay deals with PUM1 PUF domain R5-AYY (Homo sapiens, UniProt Q14671 828-1176, C1007A;R1008Y;Q1011Y). A digest of the protocol: as §1
Another assay deals with PUM1 PUF domain R3-FRT (Homo sapiens, UniProt Q14671 828-1176, C935F;Q939T). A digest of the protocol:
as §1

The target of another assay is PUM1 PUF domain R2-EWD (Homo sapiens, UniProt Q14671 828-1176, N899E;Y900W;Q903D). The method in brief: as §1
Chain of PUM1 PUF domain R2-EWD (Q14671 828-1176 N899E/Y900W/Q903D): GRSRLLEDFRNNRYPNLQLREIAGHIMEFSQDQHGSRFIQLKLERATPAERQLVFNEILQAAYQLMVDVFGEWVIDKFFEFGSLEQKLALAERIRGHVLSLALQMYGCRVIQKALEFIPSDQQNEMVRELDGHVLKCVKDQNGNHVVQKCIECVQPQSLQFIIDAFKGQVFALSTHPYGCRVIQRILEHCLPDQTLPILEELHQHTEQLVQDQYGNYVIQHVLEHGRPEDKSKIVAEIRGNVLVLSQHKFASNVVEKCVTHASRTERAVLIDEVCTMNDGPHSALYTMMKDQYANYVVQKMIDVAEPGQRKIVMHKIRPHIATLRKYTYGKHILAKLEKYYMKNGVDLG

Chain of PUM1 PUF domain R3-GWA (Q14671 828-1176 C935G/R936W/Q939A): as the sequence (Q14671 828-1176 N899E/Y900W/Q903D) above, with E72N, W73Y, D76Q, C108G, R109W, Q112A counted along it
Chain of PUM1 PUF domain R5-FHS (Q14671 828-1176 C1007F/R1008H/Q1011S): as the sequence (Q14671 828-1176 N899E/Y900W/Q903D) above, with E72N, W73Y, D76Q, C180F, R181H, Q184S counted along it
Chain of PUM1 PUF domain R4-ARC (Q14671 828-1176 N971A/H972R/Q975C): as the sequence (Q14671 828-1176 N899E/Y900W/Q903D) above, with E72N, W73Y, D76Q, N144A, H145R, Q148C counted along it
Chain of PUM1 PUF domain R3-LWR (Q14671 828-1176 C935L/R936W/Q939R): as the sequence (Q14671 828-1176 N899E/Y900W/Q903D) above, with E72N, W73Y, D76Q, C108L, R109W, Q112R counted along it
Chain of PUM1 PUF domain R3-LWA (Q14671 828-1176 C935L/R936W/Q939A): as the sequence (Q14671 828-1176 N899E/Y900W/Q903D) above, with E72N, W73Y, D76Q, C108L, R109W, Q112A counted along it
Chain of PUM1 PUF domain R1-RLN (Q14671 828-1176 S863R/R864L/Q867N): as the sequence (Q14671 828-1176 N899E/Y900W/Q903D) above, with S36R, R37L, Q40N, E72N, W73Y, D76Q counted along it
Chain of PUM1 PUF domain R7-RRW (Q14671 828-1176 S1079R/N1080R/E1083W): as the sequence (Q14671 828-1176 N899E/Y900W/Q903D) above, with E72N, W73Y, D76Q, S252R, N253R, E256W counted along it
Chain of PUM1 PUF domain R5-MHS (Q14671 828-1176 C1007M/R1008H/Q1011S): as the sequence (Q14671 828-1176 N899E/Y900W/Q903D) above, with E72N, W73Y, D76Q, C180M, R181H, Q184S counted along it
Chain of PUM1 PUF domain R5-RNV (Q14671 828-1176 C1007R/R1008N/Q1011V): as the sequence (Q14671 828-1176 N899E/Y900W/Q903D) above, with E72N, W73Y, D76Q, C180R, R181N, Q184V counted along it
Chain of PUM1 PUF domain R1-KCS (Q14671 828-1176 S863K/R864C/Q867S): as the sequence (Q14671 828-1176 N899E/Y900W/Q903D) above, with S36K, R37C, Q40S, E72N, W73Y, D76Q counted along it
Chain of PUM1 PUF domain R7-GNG (Q14671 828-1176 S1079G/E1083G): as the sequence (Q14671 828-1176 N899E/Y900W/Q903D) above, with E72N, W73Y, D76Q, S252G, E256G counted along it
Chain of PUM1 PUF domain R5-AYY (Q14671 828-1176 C1007A/R1008Y/Q1011Y): as the sequence (Q14671 828-1176 N899E/Y900W/Q903D) above, with E72N, W73Y, D76Q, C180A, R181Y, Q184Y counted along it
Chain of PUM1 PUF domain R3-RSA (Q14671 828-1176 C935R/R936S/Q939A): as the sequence (Q14671 828-1176 N899E/Y900W/Q903D) above, with E72N, W73Y, D76Q, C108R, R109S, Q112A counted along it
Chain of PUM1 PUF domain R5-SKR (Q14671 828-1176 C1007S/R1008K/Q1011R): as the sequence (Q14671 828-1176 N899E/Y900W/Q903D) above, with E72N, W73Y, D76Q, C180S, R181K, Q184R counted along it
Chain of PUM1 PUF domain R3-FRT (Q14671 828-1176 C935F/Q939T): as the sequence (Q14671 828-1176 N899E/Y900W/Q903D) above, with E72N, W73Y, D76Q, C108F, Q112T counted along it
Chain of PUM1 PUF domain R5-KER (Q14671 828-1176 C1007K/R1008E/Q1011R): as the sequence (Q14671 828-1176 N899E/Y900W/Q903D) above, with E72N, W73Y, D76Q, C180K, R181E, Q184R counted along it
Chain of PUM1 PUF domain R1-KFM (Q14671 828-1176 S863K/R864F/Q867M): as the sequence (Q14671 828-1176 N899E/Y900W/Q903D) above, with S36K, R37F, Q40M, E72N, W73Y, D76Q counted along it
Chain of PUM1 PUF domain R3-RRT (Q14671 828-1176 C935R/Q939T): as the sequence (Q14671 828-1176 N899E/Y900W/Q903D) above, with E72N, W73Y, D76Q, C108R, Q112T counted along it
Chain of PUM1 PUF domain R5-DHG (Q14671 828-1176 C1007D/R1008H/Q1011G): as the sequence (Q14671 828-1176 N899E/Y900W/Q903D) above, with E72N, W73Y, D76Q, C180D, R181H, Q184G counted along it

Regarding “GGCUAGAACUAGUGGAUCCCCCGGCGCCCGGCGGCUCGAGCCCGGGUAAGUGUAAUUAGUCUGCAUGCCGCCGGGCGCCAUGCCUGCAGGUCGACUCUAGAAAACAUG”, the binding signal is 3.54 log2 enrichment (interaction score) in the assay with PUM1 PUF domain R3-RSA; 4.17 log2 enrichment (interaction score) in the assay with PUM1 PUF domain R3-LWR; 4.71 log2 enrichment (interaction score) with PUM1 PUF domain R3-LWA; 1.14 log2 enrichment (interaction score) in the assay with PUM1 PUF domain R3-GWA; 3.01 log2 enrichment (interaction score) with PUM1 PUF domain R3-RRT.
In the case of “GGCUAGAACUAGUGGAUCCCCCGGCGCCCGGCGGCUCGAGCCCGGGUAAGUGUUAAUAGUCUGCAUGCCGCCGGGCGCCAUGCCUGCAGGUCGACUCUAGAAAACAUG”, the binding signal was 2.58 log2 enrichment (interaction score) with PUM1 PUF domain R5-RNV, 4.67 log2 enrichment (interaction score) with PUM1 PUF domain R5-DHG, 5.58 log2 enrichment (interaction score) with PUM1 PUF domain R5-MHS and 0.94 log2 enrichment (interaction score) with PUM1 PUF domain R5-FHS.
In the case of “GGCUAGAACUAGUGGAUCCCCCGGCGCCCGGCGGCUCGAGCCCGGGUAAGUGUAUAUAGUCUGCAUGCCGCCGGGCGCCAUGCCUGCAGGUCGACUCUAGAAAACAUG”, the binding signal in the assay with PUM1 PUF domain R4-ARC is 1.56 log2 enrichment (interaction score).
Take “GGCUAGAACUAGUGGAUCCCCCGGCGCCCGGCGGCUCGAGCCCGGGUAAGUGUCAAUAGUCUGCAUGCCGCCGGGCGCCAUGCCUGCAGGUCGACUCUAGAAAACAUG”: the binding signal in the assay with PUM1 PUF domain R5-SKR is 5.88 log2 enrichment (interaction score); in the assay with PUM1 PUF domain R5-RNV, 2.8 log2 enrichment (interaction score); with PUM1 PUF domain R5-FHS it was 1.75 log2 enrichment (interaction score); in the assay with PUM1 PUF domain R5-KER it was 2.91 log2 enrichment (interaction score).
Turning to “GGCUAGAACUAGUGGAUCCCCCGGCGCCCGGCGGCUCGAGCCCGGGUAAGUGUAAAUCGUCUGCAUGCCGCCGGGCGCCAUGCCUGCAGGUCGACUCUAGAAAACAUG”, the binding signal is 2.71 log2 enrichment (interaction score) with PUM1 PUF domain R1-RLN, 4.3 log2 enrichment (interaction score) with PUM1 PUF domain R1-KFM and 4.55 log2 enrichment (interaction score) with PUM1 PUF domain R1-KCS.
With “GGCUAGAACUAGUGGAUCCCCCGGCGCCCGGCGGCUCGAGCCCGGGUAAGUUUAAAUAGUCUGCAUGCCGCCGGGCGCCAUGCCUGCAGGUCGACUCUAGAAAACAUG”, the binding signal with PUM1 PUF domain R7-GNG was 5.55 log2 enrichment (interaction score); in the assay with PUM1 PUF domain R7-RRW, 4.75 log2 enrichment (interaction score).
“GGCUAGAACUAGUGGAUCCCCCGGCGCCCGGCGGCUCGAGCCCGGGUAAGUCUAAAUAGUCUGCAUGCCGCCGGGCGCCAUGCCUGCAGGUCGACUCUAGAAAACAUG”: in the assay with PUM1 PUF domain R7-RRW, the binding signal was 4.3 log2 enrichment (interaction score).
On to “GGCUAGAACUAGUGGAUCCCCCGGCGCCCGGCGGCUCGAGCCCGGGUAAGUGUAAAUUGUCUGCAUGCCGCCGGGCGCCAUGCCUGCAGGUCGACUCUAGAAAACAUG”, for which the binding signal is 2.1 log2 enrichment (interaction score) in the assay with PUM1 PUF domain R1-RLN and 4.89 log2 enrichment (interaction score) with PUM1 PUF domain R1-KCS.
For the sequence “GGCUAGAACUAGUGGAUCCCCCGGCGCCCGGCGGCUCGAGCCCGGGUAAGUGUAAAUAGUCUGCAUGCCGCCGGGCGCCAUGCCUGCAGGUCGACUCUAGAAAACAUG”, the binding signal with PUM1 PUF domain R5-AYY was 3.24 log2 enrichment (interaction score); with PUM1 PUF domain R5-FHS, 2.12 log2 enrichment (interaction score); with PUM1 PUF domain R3-LWR, 2.03 log2 enrichment (interaction score); with PUM1 PUF domain R3-LWA, 2.61 log2 enrichment (interaction score); in the assay with PUM1 PUF domain R4-ARC, 5.53 log2 enrichment (interaction score); with PUM1 PUF domain R3-GWA it was 3.32 log2 enrichment (interaction score).
With “GGCUAGAACUAGUGGAUCCCCCGGCGCCCGGCGGCUCGAGCCCGGGUAAGUGUACAUAGUCUGCAUGCCGCCGGGCGCCAUGCCUGCAGGUCGACUCUAGAAAACAUG”, the binding signal with PUM1 PUF domain R4-ARC was 0.97 log2 enrichment (interaction score).
As to “GGCUAGAACUAGUGGAUCCCCCGGCGCCCGGCGGCUCGAGCCCGGGUAAGUGUAAGUAGUCUGCAUGCCGCCGGGCGCCAUGCCUGCAGGUCGACUCUAGAAAACAUG”, the binding signal with PUM1 PUF domain R3-FRT was 4.75 log2 enrichment (interaction score); with PUM1 PUF domain R3-LWR, 5.5 log2 enrichment (interaction score); with PUM1 PUF domain R3-LWA, 5.58 log2 enrichment (interaction score); with PUM1 PUF domain R3-GWA, 2.87 log2 enrichment (interaction score).
As for “GGCUAGAACUAGUGGAUCCCCCGGCGCCCGGCGGCUCGAGCCCGGGUAAGUGUAAAGAGUCUGCAUGCCGCCGGGCGCCAUGCCUGCAGGUCGACUCUAGAAAACAUG”, the binding signal with PUM1 PUF domain R2-EWD is 9.68 log2 enrichment (interaction score).
In the case of “GGCUAGAACUAGUGGAUCCCCCGGCGCCCGGCGGCUCGAGCCCGGGUAAGUGUGAAUAGUCUGCAUGCCGCCGGGCGCCAUGCCUGCAGGUCGACUCUAGAAAACAUG”, the binding signal with PUM1 PUF domain R5-MHS was 2.4 log2 enrichment (interaction score); in the assay with PUM1 PUF domain R5-FHS it was 2.39 log2 enrichment (interaction score).
